Results reported in PubChem BioAssay (EPA / NIEHS).
Several values for one entry are separate records, joined by “and”; a condition that tells them apart may be missing. Equal entries are not always repeated. The source holds several records for some structures; these can differ, active in one and inactive in another. Activity calls are given as the source filed them. How the source made its calls: active means hit-call score of the fitted dose curve at least 0.9, where 1 is the maximum; inactive means score below 0.9.

Experiments:
[1] = BSK_MyoF_SRB: Viability Assessment in the BioMAP Diversity Plus: MyoF Assay (AID 2284267); conditions: primary human lung fibroblasts;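 further: total protein by SRB absorbance in parallel cultures as cytotoxicity measure; cells assessed 24 h after compound addition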
How it was run: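 In this viability endpoint, fibroblasts from human lung are treated for 24 h, TCA-fixed, SRB-stained (0.1%) and read at 560 nm. Gain of signal relative to DMSO defines activity.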

[2] = read-out: Matrix Metallopeptidase 1 (MMP1), MMP1 (gene 4312); test: BSK_MyoF_MMP1: BioMAP Diversity Plus: MyoF Assay for Matrix Metallopeptidase 1 (MMP1) Biomarker Activity (AID 2284268); conditions: primary human lung fibroblasts
How it was run: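 Lung fibroblast cultures were dosed with test chemicals and, after 24 h, MMP1 levels were measured by ELISA; responses were referenced to DMSO and analysed for increases.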

[3] = read-out: TIMP metallopeptidase inhibitor 1 (TIMP1), TIMP1 (gene 7076); test: BSK_MyoF_TIMP1: BioMAP Diversity Plus: MyoF Assay for TIMP metallopeptidase inhibitor 1 (TIMP1) Biomarker Activity (AID 2284269); conditions: primary human lung fibroblasts
How it was run: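 TIMP-1 levels were determined by ELISA in human lung fibroblasts treated for 24 h. DMSO served as negative control and baseline for upward curve fitting.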

[4] = read-out: Matrix Metallopeptidase 1 (MMP1), MMP1 (gene 4312); test: BSK_BF4T_MMP1: BioMAP Diversity Plus: BF4T Assay for Matrix Metallopeptidase 1 (MMP1) Biomarker Activity (AID 2284270); conditions: primary human bronchial epithelial cells with fibroblasts
How it was run: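 MMP-1 quantified by ELISA in primary human bronchial epithelial/dermal fibroblast co-cultures, 24 hours post-dosing, with DMSO as baseline; parallel sulforhodamine B staining (560 nm) tracks overt cytotoxicity.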

[5] = read-out: Matrix Metallopeptidase 3 (MMP3), MMP3 (gene 4314); test: BSK_BF4T_MMP3: BioMAP Diversity Plus: BF4T Assay for Matrix Metallopeptidase 3 (MMP3) Biomarker Activity (AID 2284271); conditions: primary human bronchial epithelial cells with fibroblasts
How it was run: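 MMP-3 level read by ELISA after 24 h chemical exposure of bronchial epithelial cell/dermal fibroblast co-cultures, fitted upward relative to DMSO. Parallel cultures stained with 0.1% SRB after TCA fixation gauge overt cytotoxicity.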

[6] = read-out: Tissue plasminogen activator (tPA), PLAT (gene 5327); test: BSK_BF4T_tPA: BioMAP Diversity Plus: BF4T Assay for Tissue plasminogen activator (tPA) Biomarker Activity (AID 2284272); conditions: primary human bronchial epithelial cells with fibroblasts
How it was run: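 tPA level quantified by ELISA at 24 h post-treatment in bronchial epithelial/dermal fibroblast co-cultures, gain of signal scored against DMSO baseline. Parallel cultures stained with 0.1% SRB (560 nm) to flag overt cytotoxicity.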

[7] = read-out: Plasminogen Activator Inhibitor-1 (PAI1), SERPINE1 (gene 5054); test: BSK_BF4T_PAI1: BioMAP Diversity Plus: BF4T Assay for Plasminogen Activator Inhibitor-1 (PAI1) Biomarker Activity (AID 2284273); conditions: primary human bronchial epithelial cells with fibroblasts
How it was run: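 PAI-1 levels quantified by ELISA 24 h post-dosing in bronchial epithelial cell plus dermal fibroblast cultures. Signal gain referenced to DMSO baseline. Sulforhodamine B total-protein staining of parallel wells checked cytotoxicity.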

[8] = BSK_BF4T_SRB: Viability Assessment in the BioMAP Diversity Plus: BF4T Assay (AID 2284274); conditions: primary human bronchial epithelial cells with fibroblasts
How it was run: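 Cytotoxicity measured as total protein: cells fixed with 10% TCA, stained with 0.1% SRB, read at 560 nm. Bronchial epithelial/dermal fibroblast co-culture, 24 h after dosing, with positive-direction fitting relative to DMSO.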

[9] = read-out: urokinase Plasminogen Activator (uPA), PLAU (gene 5328); test: BSK_BF4T_uPA: BioMAP Diversity Plus: BF4T Assay for urokinase Plasminogen Activator (uPA) Biomarker Activity (AID 2284275); conditions: primary human bronchial epithelial cells with fibroblasts
How it was run: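 uPA levels measured by ELISA at 24 hours in BF4T cultures (bronchial epithelial cells plus dermal fibroblasts) and compared with DMSO; cytotoxicity tracked in parallel cultures by sulforhodamine B staining.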

[10] = read-out: Matrix Metallopeptidase 9 (MMP9), MMP9 (gene 4318); test: BSK_BF4T_MMP9: BioMAP Diversity Plus: BF4T Assay for Matrix Metallopeptidase 9 (MMP9) Biomarker Activity (AID 2284276); conditions: primary human bronchial epithelial cells with fibroblasts
How it was run: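 MMP-9 levels were measured by ELISA after 24 h exposure of bronchial epithelial cell/dermal fibroblast co-cultures, with DMSO as baseline. Parallel cultures were stained with 0.1% SRB after TCA fixation, read at 560 nm, to flag overt cytotoxicity.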

[11] = read-out: Interleukin-8 (IL8), CXCL8 (gene 3576); test: BSK_IMphg_IL8: BioMAP Diversity Plus: IMphg Assay for Interleukin-8 (IL8) Biomarker Activity (AID 2284277); conditions: primary human endothelial cells with macrophages
How it was run: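 IL-8 levels were measured by ELISA 24 h after dosing in primary human venular endothelial cell–macrophage cultures, referenced to DMSO; parallel SRB staining monitored overt cytotoxicity.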

[12] = read-out: Intercellular Adhesion Molecule 1 (ICAM1), ICAM1 (gene 3383); test: BSK_BE3C_ICAM1: BioMAP Diversity Plus: BE3C Assay for Intercellular Adhesion Molecule 1 (ICAM1) Biomarker Activity (AID 2284278); conditions: primary human bronchial epithelial cells
How it was run: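 hu bronchial epithelial primary cells, 24 h cpd exposure, ICAM-1 ELISA; gain-of-signal fit vs DMSO baseline.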

[13] = read-out: Interferon-inducible T-cell alpha chemoattractant (ITAC), CXCL11 (gene 6373); test: BSK_BE3C_ITAC: BioMAP Diversity Plus: BE3C Assay for Interferon-inducible T-cell alpha chemoattractant (ITAC) Biomarker Activity (AID 2284279); conditions: primary human bronchial epithelial cells
How it was run: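 The assay measures I-TAC levels by ELISA in human primary bronchial epithelial cell cultures 24 hours after chemical treatment. Values reflect signal increase over the DMSO baseline.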

[14] = read-out: Interleukin-8 (IL8), CXCL8 (gene 3576); test: BSK_BE3C_IL8: BioMAP Diversity Plus: BE3C Assay for Interleukin-8 (IL8) Biomarker Activity (AID 2284280); conditions: primary human bronchial epithelial cells
How it was run: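 Primary human bronchial epithelial cells (BE3C system) were exposed to test chemical for 24 h, and IL-8 levels were then measured by ELISA. Activity was fitted in the positive (gain-of-signal) direction against a DMSO negative-control baseline.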

[15] = read-out: Epidermal growth factor receptor (EGFR), EGFR (gene 1956); test: BSK_BE3C_EGFR: BioMAP Diversity Plus: BE3C Assay for Epidermal growth factor receptor (EGFR) Biomarker Activity (AID 2284281); conditions: primary human bronchial epithelial cells
How it was run: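 Human primary bronchial epithelial cells were exposed to compound for 24 h, and cell-surface EGFR was then quantified by ELISA. Activity was fitted in the positive direction against the DMSO vehicle baseline.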

[16] = read-out: KRT18 (gene 3875); test: BSK_BE3C_Keratin818: BioMAP Diversity Plus: BE3C Assay for Keratin 818 Biomarker Activity (AID 2284282); conditions: primary human bronchial epithelial cells
How it was run: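 In this multiplexed primary-cell system, bronchial epithelial cells were dosed and harvested at 24 h. Keratin 8/18 was determined by ELISA and analysed for increases over DMSO controls.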

[17] = read-out: Matrix Metallopeptidase 9 (MMP9), MMP9 (gene 4318); test: BSK_BE3C_MMP9: BioMAP Diversity Plus: BE3C Assay for Matrix Metallopeptidase 9 (MMP9) Biomarker Activity (AID 2284283); conditions: primary human bronchial epithelial cells
How it was run: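 BE3C, human bronchial epithelial primary cells; 24 h post-dose; MMP-9 by ELISA; positive fit vs DMSO; SRB (0.1%, TCA-fixed, 560 nm) parallel cytotox.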

[18] = read-out: Plasminogen activator inhibitor-1 (PAI1), SERPINE1 (gene 5054); test: BSK_CASM3C_PAI1: BioMAP Diversity Plus: CASM3C Assay for Plasminogen activator inhibitor-1 (PAI1) Biomarker Activity (AID 2284284); conditions: primary human coronary artery smooth muscle cells
[19] = read-out: Monocyte Chemoattractant Protein-1 (MCP1), CCL2 (gene 6347); test: BSK_hDFCGF_MCP1: BioMAP Diversity Plus: hDFCGF Assay for Monocyte Chemoattractant Protein-1 (MCP1) Biomarker Activity (AID 2284285); conditions: primary human foreskin fibroblasts
How it was run: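 MCP-1 ELISA readout was taken 24 hours after dosing primary human dermal fibroblasts in the hDFCGF system, with DMSO as baseline. Parallel sulforhodamine B staining of total protein tracked overt cytotoxicity.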

[20] = read-out: Vascular cell adhesion molecule 1 (VCAM1), VCAM1 (gene 7412); test: BSK_IMphg_VCAM1: BioMAP Diversity Plus: IMphg Assay for Vascular cell adhesion molecule 1 (VCAM1) Biomarker Activity (AID 2284286); conditions: primary human endothelial cells with macrophages
How it was run: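 ELISA read-out of VCAM-1 on venular endothelial cell/macrophage co-cultures at 24 h post-treatment, with DMSO as baseline and positive-direction fitting. Parallel sulforhodamine B total-protein staining (560 nm) served as the overt cytotoxicity measure.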

Measured: AC50

Cc1c(O)cccc1O
inactive: [1] | [2] | [3]

Nc1cccc(N)n1
inactive: [1] | [2] | [3]

O=C(Oc1ccccc1)c1ccccc1C(=O)Oc1ccccc1
inactive: [1] | [2] | [3]

CCCCC1C(=O)N(c2ccccc2)N(c2ccccc2)C1=O
inactive: [1] | [2] | [3]

Clc1cc(Cl)c(Cl)c(Cl)c1Cl
active: [1] 20 µM | [2] 23.2 µM
inactive: [3]

CCCCCC1=CCCC1=O
inactive: [1] | [2] | [3]

C=CC(=O)NC(C)(C)C
inactive: [1] | [2] | [3]

CCNc1nc(NC(C)(C)C)nc(OC)n1
inactive: [1] | [2] | [3]

CCOC(=O)/C=C\C(=O)OCC
inactive: [1] | [2] | [3]

CCCCCCC=O
inactive: [1] | [2] | [3]

CC(c1cc(C(C)(C)C)cc(C(C)(C)C)c1O)c1cc(C(C)(C)C)cc(C(C)(C)C)c1O
inactive: [1] | [2] | [3]

CC(C)[N+](C)(CCOC(=O)C1c2ccccc2Oc2ccccc21)C(C)C
inactive: [1] | [2] | [3]

O=C1CCCCCCCCCCC1
inactive: [1] | [2] | [3]

CC(C)CCCCCOC(=O)CS
inactive: [1] | [2] | [3]

CCC1(C)C(=O)N(Cl)C(=O)N1Cl (stereo unspecified)
inactive: [1] | [2] | [3]

CC=C(C)C(C)=O
inactive: [1] | [2] | [3]

CC/C=C\CCOC(=O)c1ccccc1O
active: [1] 37 µM | [3] 35.5 µM
inactive: [2]

COc1ccc(C(=O)/C(Br)=C\C(=O)O)cc1
inactive: [1] | [3]
active: [2] 16.1 µM and 20 µM

C=CC(=O)OCCCCCCCC(C)C
inactive: [1] | [2] | [3]

C=CC(=O)OCC(C)OCC(C)OCC(C)OC(=O)C=C (stereo unspecified)
active: [1] 33.2 µM | [2] 35.1 µM

CC(C)c1cccc(C(C)C)c1N
inactive: [1] | [2] | [3]

CC=C(C)C=CC=C(C)C
inactive: [1] | [2] | [3]

C=C(C)C(=O)OCCCCCCCCCCCC
inactive: [1] | [2] | [3]

CCN1CN(CC)CN(CC)C1
inactive: [1] | [2] | [3]

Oc1ccc(/C=C/c2cc(O)cc(O)c2)cc1
inactive: [1] | [2] | [3]

CC(Cl)COP(=O)(OCC(C)Cl)OCC(C)Cl (stereo unspecified)
inactive: [1] | [2] | [3]

CC/C=C\C/C=C\C/C=C\CCCCCCCC(=O)OC
active: [1] 10.4 µM | [2] 36.5 µM | [3] 20 µM

CCCCCCCO
inactive: [1] | [2] | [3]

C=CCCCCCCCCC=O
inactive: [1] | [2] | [3]

O=C(O)C(F)(F)C(F)(F)C(F)(F)C(F)(F)C(=O)O
inactive: all assays above

COc1ccc(C(=O)c2ccccc2)c(O)c1
inactive: [1] | [2] | [3]

c1ccc(Nc2cccc3ccccc23)cc1
inactive: [12] | [14] | [18]
active: [12] 12.7 µM | [13] 27.2 µM and 30.3 µM | [15] 17.6 µM and 37 µM | [16] 20 µM | [17] 20 µM and 26.6 µM | [19] 20.8 µM and 14.2 µM

CCOC(=O)C1=NOC(c2ccccc2)(c2ccccc2)C1
inactive: [1] | [2] | [3]

CC1(C)CC(O)CC(C)(C)N1[O]
inactive: [1] | [2] | [3]

Fc1ccc(Br)cc1
inactive: [1] | [2] | [3]

CCCCCCOC(=O)CCCCC(=O)OCCCCCC
inactive: [1] | [2] | [3]

CCCCCCCCCCCC(C)=O
inactive: [1] | [2] | [3]

Oc1c(Cl)cc(Cl)c(Cl)c1Cl
inactive: [2]
active: [1] 26.6 µM | [3] 33 µM

O=C1CCCCCCCCCCCN1
inactive: [1] | [2] | [3]

CCCCCCCCC(CO)CCCCCC (stereo unspecified)
inactive: [1] | [2] | [3]

c1ccc2sc(SSN3CCOCC3)nc2c1
active: [1] 31.5 µM | [2] 4.91 µM | [3] 31.5 µM

O=C(Cl)c1c(Cl)c(Cl)c(C(=O)Cl)c(Cl)c1Cl
inactive: [1] | [2] | [3]

CCCC(C)C(=O)OCC (stereo unspecified)
inactive: [12] | [13] | [14] | [15] | [16] | [17] | [18] | [19]
